Holding throughout (format): functional
Assay [1] has as its system Plasmodium falciparum. The experiment in a line: GSK_TCMDC: Inhibition of Plasmodium falciparum 3D7 in whole red blood cells, using parasite LDH activity as an index of growth. Test compounds present at 2uM.
The subject of assay [2] is Plasmodium falciparum. The assay is described as follows: GSK_TCMDC: Inhibition of Plasmodium falciparum Dd2 in whole red blood cells, using parasite LDH activity as an index of growth. Test compounds present at 2uM.
The subject of assay [3] is HepG2. The experiment in a line: GSK_TCMDC: Percent inhibition of human HepG2 cell line. Test compounds present at 10uM.

This is an account of results in ChEMBL document CHEMBL1157539, “Thousands of chemical starting points for antimalarial lead identification” (Nature, 2010).

SMILES strings stand for the structures.

Usually Inhibition stands for the share of the control response that was lost under treatment. Higher therefore signals a response far below the control.

In the case of `O=C(Nc1cccc(C(F)(F)F)c1)N1CCOC(CCN2CCC3(CCc4ccccc43)CC2)(c2ccc(Cl)c(Cl)c2)C1` (centres undefined), the Inhibition in assay [1] was 99%; in assay [2], 70%; in assay [3], 31%.

For `Cn1cnc(CCNC(=O)c2ccc(-c3cccc(-c4nc5cc(F)ccc5[nH]4)c3)cc2)c1`, the Inhibition in assay [1] stood at 100%; in assay [2] it was 24%; in assay [3], 23%.

As to `C/C(=C\C(=O)NC1CC1)c1ccccc1OCc1ccccc1`, the Inhibition in assay [1] came to 90%; in assay [2] it was 1%; in assay [3] it was 3%.

Regarding `CNc1cc(-c2ccc3ccnc(N)c3c2)nc(N)n1.O=CO`, the Inhibition in assay [1] is reported as 100%; in assay [2], 81%; in assay [3] it was 23%.

Regarding `CC(C)c1cn2c3c(cc(C(=O)N[C@@H](Cc4ccccc4)[C@H](O)CNC4CCOCC4)cc13)N(C)S(=O)(=O)CC2.O=CO`, the Inhibition in assay [1] amounted to 98%; in assay [2] it was 99%; in assay [3], 9%.

Turning to `COc1cc(F)c2ncc(Cl)c(CCN3CCC(NCc4ccc5c(c4)NC(=O)CO5)CC3)c2c1.Cl`, the Inhibition is 95% in assay [1], 79% in assay [2] and 32% in assay [3].

Consider `CN(C)CCCNCc1ccc(-c2ccc(C(F)(F)F)cc2)cc1`, for which the Inhibition in assay [1] is on record as 96%; in assay [2] it was 35%; in assay [3], 30%.

In the case of `CS(=O)(=O)c1ccc(CCNCc2ccc(-c3ccc(CNC4Cc5ccccc5C4)cc3)nc2)cc1.O=C(O)C(F)(F)F`, the results for the Inhibition in assay [1], in assay [2] and in assay [3] were 100%, 80% and 18%, respectively.

As to `O=C(Nc1ccc(-c2ccccc2)cc1)Nc1cccc(Cn2ncc(N3CCNCC3)c(Cl)c2=O)c1.O=C(O)C(F)(F)F`, the Inhibition in assay [1] was 100%; in assay [2], 59%; in assay [3] it was 30%.

In the case of `Cc1cc(CN2CC[C@H](NC(=O)c3ccc(Cl)c(Cl)c3)C2)ccc1OCCCN(C)C.O=C(O)C(F)(F)F`, the Inhibition in assay [1] is 99%; in assay [2], 35%; in assay [3], 41%.

For the molecule `Cn1cc(C(=O)Nc2cccc(-c3cccc(-c4nc5cc(F)ccc5[nH]4)c3)c2)n(C)c1=O`, the Inhibition is listed as 98% in assay [1], 50% in assay [2] and 15% in assay [3].

With `O=C(NC1CCCCN(Cc2ccccc2O)C1)c1cccc(Cl)c1.O=C(O)C(F)(F)F` (centres undefined), the Inhibition in assay [1] stood at 86%; in assay [2], 30%; in assay [3] it was 15%.

In the case of `NC(CC1CC(=O)N1CC(=O)O)C(=O)O` (centres undefined), the Inhibition was found to be 95% in assay [1], 0% in assay [2] and 56% in assay [3].

In the case of `COc1ccc(CNCc2ccc(-c3ccc(-c4nc5cc(C(F)(F)F)ccc5[nH]4)s3)cc2)cc1.O=C(O)C(F)(F)F`, the Inhibition in assay [1] was determined as 100%; in assay [2], 98%; in assay [3], 38%.

For the molecule `CCc1c[nH]c2c(N3CCCS3(=O)=O)cc(C(=O)N[C@@H](Cc3ccccc3)[C@H](O)CNC(C)(C)CCCC(C)C)cc12`, the values for the Inhibition in assay [1], in assay [2] and in assay [3] were 96%, 98% and 13%, respectively.

Turning to `COc1ccc2nccc([C@@H](O)CN3CCC(NCC(O)Cc4ccccc4)CC3)c2c1.O=C(O)C(=O)O` (some centres undefined), the Inhibition in assay [1] was determined as 98%; in assay [2] it was 6%; in assay [3], 5%.

As for `CC(=O)O.Nc1nc(N)c2cc3ccc(OCc4ccccc4)cc3nc2n1`, the Inhibition in assay [1] is given as 100%; in assay [2], 75%; in assay [3], 78%.

Turning to `CCCCn1c(SC(C)C)nc2c(c1=O)C1(CCCCC1)Cc1ccccc1-2`, the Inhibition is recorded as 99% in assay [1], 60% in assay [2] and 1% in assay [3].

For the molecule `O=C(NCC1CCC(CNCCCc2ccccc2)CC1)c1cc(Cl)cc(Cl)c1` (centres undefined), the results for the Inhibition in assay [1], in assay [2] and in assay [3] were 89%, 13% and 58%, respectively.

As for `Cn1nc(-c2cccc(CNC3CCc4ccccc43)c2)c2cnc(NCCCN3CCCC3)nc21` (centres undefined), the values for the Inhibition in assay [1], in assay [2] and in assay [3] were 99%, 15% and 29%, respectively.

As for `CCOc1cc(CC)ccc1C1CCN(CCCCNC(=O)c2ccc(NC(=O)c3ccc(C#N)cc3)cc2)CC1`, the Inhibition is listed as 91% in assay [1], 50% in assay [2] and 55% in assay [3].

Turning to `Br.CCCCCCCN(CCCCCCC)CCNc1cc(C)nc2ccccc12`, the Inhibition is listed as 89% in assay [1], 31% in assay [2] and 39% in assay [3].

Turning to `COc1cc(OC)cc(-c2nn(-c3ccc([N+](=O)[O-])cc3C#N)c(=S)n2CC2CCCO2)c1` (centres undefined), the Inhibition is listed as 98% in assay [1], 75% in assay [2] and 9% in assay [3].

On to `COc1nc2c(CCN3CC[C@H](NCc4cc(C#N)c5c(c4)CCO5)[C@H](O)C3)ccnc2cc1F`, for which the Inhibition is listed as 99% in assay [1], 71% in assay [2] and 31% in assay [3].

As to `NCc1ccc(CNCc2cccc(-c3cccc(-c4nc5cc(F)ccc5[nH]4)c3)c2)cc1.O=C(O)C(F)(F)F`, the Inhibition in assay [1] turned out to be 100%; in assay [2] it was 34%; in assay [3], 15%.

`CCOc1ccc(-c2nc(NC(=O)Cc3cccc(OC)c3)sc2C)cc1`: the Inhibition came to 97% in assay [1], 28% in assay [2] and 15% in assay [3].

For `O=C(NCCOc1ccccc1)[C@H](Cc1ccccc1)Nc1ccnc(NCC2CCCCC2)n1.O=C(O)C(F)(F)F`, the Inhibition is on record as 96% in assay [1], 73% in assay [2] and 80% in assay [3].

For `Cc1cccc2nc(-c3cccc(-c4ccc(NC(=O)C(C)(C)c5ccccn5)cc4)c3)[nH]c12`, the Inhibition in assay [1] was 97%; in assay [2] it was 4%; in assay [3] it was 0%.
